The sample as a whole holds a higher share of the strongest signals than the screen did.
What was measured:
Experiment in all cases: glycan array binding signal (z-score within array); higher = stronger binding
Conditions in all cases: glycan notation: IUPAC condensed, linker removed
[1] = target: Fuc(a1-2)Gal(b1-3)GalNAc(b1-3)Gal(a1-4)Gal(b1-4)Glc
Method in brief: (§1)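 The Consortium for Functional Glycomics database supplied 3228 glycan arrays, of which those lacking an available protein sequence were dropped. The binding signal, a within-array Z-score, was averaged across arrays of the same protein sequence and across linkers. Negative scores can be read as non-binding.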

[2] = target: Fuc(a1-2)Gal(b1-3)GlcNAc(b1-3)[Fuc(a1-3)[Gal(b1-4)]GlcNAc(b1-6)]Gal(b1-4)Glc
Method in brief: as §1

[3] = target: Fuc(a1-2)Gal(b1-3)[Fuc(a1-4)]GlcNAc(b1-2)Man(a1-3)[Fuc(a1-2)Gal(b1-3)[Fuc(a1-4)]GlcNAc(b1-2)Man(a1-6)]Man(b1-4)GlcNAc(b1-4)GlcNAc
Method in brief: as §1

[4] = target: Fuc(a1-2)Gal(b1-3)[Fuc(a1-4)]GlcNAc(b1-3)[Fuc(a1-3)[Gal(b1-4)]GlcNAc(b1-6)]Gal(b1-4)Glc
Method in brief: as §1

[5] = target: Fuc(a1-2)Gal(b1-4)[Fuc(a1-3)]GlcNAc(b1-2)[Fuc(a1-2)Gal(b1-4)[Fuc(a1-3)]GlcNAc(b1-4)]Man(a1-3)[Fuc(a1-2)Gal(b1-4)[Fuc(a1-3)]GlcNAc(b1-2)Man(a1-6)]Man(b1-4)GlcNAc(b1-4)GlcNAc
Method in brief: as §1

[6] = target: Fuc(a1-2)[GalNAc(a1-3)]Gal(b1-3)GlcNAc(b1-2)Man(a1-3)[Fuc(a1-2)[GalNAc(a1-3)]Gal(b1-3)GlcNAc(b1-2)Man(a1-6)]Man(b1-4)GlcNAc(b1-4)[Fuc(a1-6)]GlcNAc
Method in brief: as §1

[7] = target: Fuc(a1-2)[GalNAc(a1-3)]Gal(b1-3)GlcNAc(b1-3)GalNAc
Method in brief: as §1

[8] = target: Fuc(a1-2)[GalNAc(a1-3)]Gal(b1-4)GlcNAc(b1-3)Gal(b1-4)GlcNAc(b1-3)Gal(b1-4)GlcNAc
Method in brief: as §1

[9] = target: Gal(a1-3)Gal(b1-4)GlcNAc(b1-3)GalNAc
Method in brief: as §1

[10] = target: Gal(a1-3)Gal(b1-4)[Fuc(a1-3)]GlcNAc(b1-2)Man(a1-3)[Gal(a1-3)Gal(b1-4)[Fuc(a1-3)]GlcNAc(b1-2)Man(a1-6)]Man(b1-4)GlcNAc(b1-4)GlcNAc
Method in brief: as §1

[11] = target: Gal(a1-4)Gal(b1-4)GlcNAc(b1-3)Gal(b1-4)Glc
Method in brief: as §1

[12] = target: Gal(b1-2)Gal
Method in brief: as §1

[13] = target: Gal(b1-3)Gal(b1-4)GlcNAc
Method in brief: as §1

[14] = target: Gal(b1-3)GlcNAc(b1-3)Gal(b1-4)Glc
Method in brief: as §1

[15] = target: Gal(b1-3)GlcNAc(b1-3)Gal(b1-4)GlcNAc
Method in brief: as §1

[16] = target: Gal(b1-3)[Fuc(a1-4)]GlcNAc(b1-2)Man(a1-3)[Gal(b1-3)[Fuc(a1-4)]GlcNAc(b1-2)Man(a1-6)]Man(b1-4)GlcNAc(b1-4)GlcNAc
Method in brief: as §1

[17] = target: Gal(b1-3)[Neu5Ac(a2-6)]GalNAc
Method in brief: as §1

[18] = target: Gal(b1-4)GlcNAc
Method in brief: as §1

[19] = target: Gal(b1-4)GlcNAc(b1-2)Man(a1-3)[Gal(b1-4)GlcNAc(b1-2)Man(a1-6)]Man(b1-4)GlcNAc(b1-4)GlcNAc
Method in brief: as §1

[20] = target: Gal(b1-4)GlcNAc(b1-3)Gal(b1-4)Glc
Method in brief: as §1

[21] = target: Gal(b1-4)GlcNAc(b1-3)[GlcNAc(b1-6)]Gal(b1-4)GlcNAc
Method in brief: as §1

[22] = target: Gal(b1-4)GlcNAc(b1-6)Gal(b1-4)GlcNAc(b1-6)GalNAc
Method in brief: as §1

[23] = target: Gal3S(b1-3)GalNAc
Method in brief: as §1

[24] = target: GalNAc(b1-3)Gal(a1-4)Gal(b1-4)GlcNAc(b1-3)Gal(b1-4)Glc
Method in brief: as §1

[25] = target: GalNAc(b1-3)GalNAc
Method in brief: as §1

[26] = target: Glc(a1-4)Glc
Method in brief: as §1

[27] = target: GlcNAc(a1-4)Gal(b1-3)GlcNAc
Method in brief: as §1

[28] = target: GlcNAc(a1-4)Gal(b1-4)GlcNAc(b1-3)Gal(b1-4)GlcNAc
Method in brief: as §1

[29] = target: GlcNAc(a1-6)Gal(b1-4)GlcNAc
Method in brief: as §1

[30] = target: GlcNAc(b1-2)Man(a1-3)[GlcNAc(b1-2)Man(a1-6)]Man(b1-4)GlcNAc(b1-4)[Fuc(a1-6)]GlcNAc
Method in brief: as §1

[31] = target: GlcNAc(b1-3)Gal
Method in brief: as §1

[32] = target: GlcNAc(b1-3)Gal(b1-4)Glc
Method in brief: as §1

[33] = target: GlcNAc(b1-3)Gal(b1-4)GlcNAc
Method in brief: as §1

[34] = target: GlcNAc(b1-3)[GlcNAc(b1-6)]Gal(b1-4)GlcNAc
Method in brief: as §1

[35] = target: GlcNAc(b1-3)[GlcNAc(b1-6)]GlcNAc(b1-4)GlcNAc
Method in brief: as §1

[36] = target: GlcNAc3Prop(b1-4)GlcNAc
Method in brief: as §1

[37] = target: Neu5Ac(a2-3)Gal(b1-4)GlcNAc(b1-3)Gal
Method in brief: as §1

[38] = target: Neu5Ac(a2-3)Gal(b1-4)[Fuc(a1-3)]GlcNAc6S
Method in brief: as §1

[39] = target: Neu5Ac(a2-3)Gal6S(b1-4)GlcNAc
Method in brief: as §1

[40] = target: Neu5Ac(a2-3)Gal6S(b1-4)[Fuc(a1-3)]GlcNAc
Method in brief: as §1

[41] = target: Neu5Ac(a2-3)[GalNAc(b1-4)]Gal(b1-4)Glc
Method in brief: as §1

[42] = target: Neu5Ac(a2-3)[GalNAc(b1-4)]Gal(b1-4)GlcNAc
Method in brief: as §1

[43] = target: Neu5Ac(a2-6)Gal(b1-4)GlcNAc(b1-2)Man(a1-3)Man(b1-4)GlcNAc(b1-4)GlcNAc
Method in brief: as §1

[44] = target: Neu5Ac(a2-6)Gal(b1-4)GlcNAc(b1-2)Man(a1-6)Man(b1-4)GlcNAc(b1-4)GlcNAc
Method in brief: as §1

[45] = target: Neu5Ac(a2-8)Neu5Ac(a2-8)Neu5Ac
Method in brief: as §1

[46] = target: Neu5Ac(b1-6)GalNAc
Method in brief: as §1

B1: F17aG (Escherichia coli), Q99003 (protein)
chain: MTNFYKVFLAVFILVCCNISQAAVSFIGSTENDVGPSLGSYSRTHAMDNLPFVYDTRNKIGYQNANVWHISKGFCVGLDGKVDLPVVGSLDGQSIYGLTEEVGLLIWMGDTKYSRGTAMSGNSWENVFSGWCVGANTASTQGLSVRVTPVILKRNSSARYSVQKTSIGSIRMRPYNGSSAGSVQTTVNFSLNPFTLNDTVTSCRLLTPSAVNVSLAAISAGQLPSSGDEVVAGTTSLKLQCDAGVTVWATLTDATTPSNRSDILTLTGASTATGVGLRIYKNTDSTPLKFGPDSPVKGNENQWQLSTGTETSPSVRLYVKYVNTGEGINPGTVNGISTFTFSYQ
glycan array binding signal (z-score) [1]: -0.23 | glycan array binding signal (z-score) [2]: -0.148 | glycan array binding signal (z-score) [3]: -0.169 | glycan array binding signal (z-score) [4]: -0.139 | glycan array binding signal (z-score) [5]: -0.163 | glycan array binding signal (z-score) [6]: -0.143 | glycan array binding signal (z-score) [7]: -0.113 | glycan array binding signal (z-score) [8]: 0.023 | glycan array binding signal (z-score) [9]: -0.168 | glycan array binding signal (z-score) [10]: -0.157 | glycan array binding signal (z-score) [11]: -0.154 | glycan array binding signal (z-score) [12]: -0.25 | glycan array binding signal (z-score) [13]: -0.151 | glycan array binding signal (z-score) [14]: -0.252 | glycan array binding signal (z-score) [15]: -0.236 | glycan array binding signal (z-score) [16]: -0.119 | glycan array binding signal (z-score) [17]: -0.205 | glycan array binding signal (z-score) [18]: -0.14 | glycan array binding signal (z-score) [19]: -0.254 | glycan array binding signal (z-score) [20]: -0.147 | glycan array binding signal (z-score) [21]: 1.53 | glycan array binding signal (z-score) [22]: -0.312 | glycan array binding signal (z-score) [23]: -0.244 | glycan array binding signal (z-score) [24]: -0.179 | glycan array binding signal (z-score) [25]: 1.69 | glycan array binding signal (z-score) [26]: -0.243 | glycan array binding signal (z-score) [27]: -0.089 | glycan array binding signal (z-score) [28]: -0.182 | glycan array binding signal (z-score) [29]: -0.243 | glycan array binding signal (z-score) [30]: -0.17 | glycan array binding signal (z-score) [31]: 3.9 | glycan array binding signal (z-score) [32]: 8.79 | glycan array binding signal (z-score) [33]: 4.77 | glycan array binding signal (z-score) [34]: 5.68 | glycan array binding signal (z-score) [35]: 2.15 | glycan array binding signal (z-score) [36]: 11.7 | glycan array binding signal (z-score) [37]: -0.158 | glycan array binding signal (z-score) [38]: 0.084 | glycan array binding signal (z-score) [39]: -0.233 | glycan array binding signal (z-score) [40]: -0.245 | glycan array binding signal (z-score) [41]: 0.025 | glycan array binding signal (z-score) [42]: -0.241 | glycan array binding signal (z-score) [43]: -0.177 | glycan array binding signal (z-score) [44]: -0.167 | glycan array binding signal (z-score) [45]: -0.234 | glycan array binding signal (z-score) [46]: -0.34

From the supplement of paper PMC8728848
